Screening data as filed in PubChem BioAssay.
JMJD2A Tudor = qHTS Assay for Inhibitors of JMJD2A-Tudor Domain; AlphaScreen JMJD2A-Tudor / H3K4me3 peptide binding; Potency, µM (series often up to 114 µM), inactives show top-dose activity change, negative = inhibition, hits mostly inhibitors; 390,000 compounds, 4.4% hits; also: potency is read from the fitted curve at half-maximal effect; % is scaled to controls: 0 for no effect and ±100 for the full control effect; nearly all actives have a fitted effect of over 50% in size
BAZ2B inh = qHTS Assay for Inhibitors of BAZ2B; Bromodomain adjacent to zinc finger domain protein 2B (Homo sapiens), Q9UIF8; 360,000 compounds, 4.4% hits; Potency, µM (top dose mostly 114 µM), for the others: at the highest dose activity change, negative = inhibition, actives largely listed as inhibitors; AlphaScreen BAZ2B-H3K14Ac peptide displacement; also: potency is read from the fitted curve at half-maximal effect; % is scaled to controls: 0 for no effect and ±100 for the full control effect; nearly all actives have a fitted effect of over 60% in size
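Complex of BAZ2B and biotin-H3K14Ac (50 nM apiece) forms over 30 min at RT, then faces library compounds up to 110 uM for another 30 min; AlphaScreen beads added, 20 min dark incubation, luminescence read.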
HP1b chromo inh = HTS for Inhibitors of HP1-beta Chromodomain Interactions with Methylated Histone Tails. AlphaScreen HP1-beta / biotin-H3K9me3 peptide binding. Potency, µM (doses to about 114 µM), inactives show at the top dose activity change, negative = inhibition, most hits filed as inhibitors. 390,000 compounds, 0.56% hits. AID 540317, 2011; also: potency is read from the fitted curve at half-maximal effect; nearly all actives have a fitted effect of over 70% in size
Target sequence (P83916 whole entry, looked up): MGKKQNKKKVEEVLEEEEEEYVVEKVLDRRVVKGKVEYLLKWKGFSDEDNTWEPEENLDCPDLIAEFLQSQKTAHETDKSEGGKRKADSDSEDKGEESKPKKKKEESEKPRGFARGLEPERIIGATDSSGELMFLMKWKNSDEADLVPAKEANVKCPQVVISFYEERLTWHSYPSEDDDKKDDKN
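Compound inhibition of the preformed complex between 50 nM HP1-beta and 50 nM biotinylated H3K9me3 peptide was read by AlphaScreen. Buffer was PBS pH 7.4 with 0.01% Tween-20. Incubations ran 30 min at room temperature, with 10 ug/mL donor/acceptor beads.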
PLK1 PBD inh = qHTS for Inhibitors of PLK1-PDB (polo-like kinase 1 - polo-box domain): Primary Screen; Serine/threonine-protein kinase PLK1 (Homo sapiens), P53350; Plk1 PBD binding of FITC phosphopeptide, fluorescence polarization; Potency, µM, for the others: max response, negative = inhibition, hits mostly inhibitors; 360,000 compounds, 2.8% hits; AID 720504, 2013; also: potency is read from the fitted curve at half-maximal effect; series mostly up to about 57 µM; % is scaled to controls: 0 for no effect and ±100 for the full control effect; nearly all actives have a fitted effect of over 65% in size
G9a inh = qHTS Assay for Inhibitors of Histone Lysine Methyltransferase G9a. Histone-lysine N-methyltransferase EHMT2 (Homo sapiens), Q96KQ7. G9a H3K9 monomethylation, AlphaScreen, 2 h. Potency, µM (doses to about 102 µM), for the others: at the top dose activity, negative = inhibition, most hits filed as inhibitors. 350,000 compounds, 8.8% hits. AID 504332, 2011; also: potency is read from the fitted curve at half-maximal effect; % is scaled to controls: 0 for no effect and ±100 for the full control effect; nearly all actives have a fitted effect of over 75% in size
Target sequence (Q96KQ7 913-1193 limits assumed): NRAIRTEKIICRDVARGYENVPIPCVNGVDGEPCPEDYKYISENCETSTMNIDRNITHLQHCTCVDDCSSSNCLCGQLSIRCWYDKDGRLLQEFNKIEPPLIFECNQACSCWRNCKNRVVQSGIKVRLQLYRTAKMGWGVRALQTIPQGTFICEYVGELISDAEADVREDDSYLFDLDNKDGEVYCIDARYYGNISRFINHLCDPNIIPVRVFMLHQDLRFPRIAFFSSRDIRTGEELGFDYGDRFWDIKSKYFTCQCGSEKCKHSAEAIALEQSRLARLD
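Using a bead-based AlphaScreen, monomethylated H3K9 product from 2 h room-temperature reactions (G9a 20 nM, peptide 500 nM, SAM 20 uM) was detected with 0.5 ug/mL rabbit anti-H3K9me1 antibody.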
PI5P4Ka inh = qHTS for Inhibitors of phosphatidylinositol 5-phosphate 4-kinase (PI5P4K); Phosphatidylinositol 5-phosphate 4-kinase type-2 alpha (Homo sapiens), P48426; PI5P4Kalpha enzyme, ADP-Glo luminescence, 60 min; hits give low values; max response, %; 330,000 compounds, 1.2% hits; AID 652105, 2013; active = max response of -50% or lower; inconclusive = between -30% and -50%; inactive = -30% or higher; also: value at the top dose of about 77 µM; % is scaled to controls: 0 for no effect and ±100 for the full control effect
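Enzyme plus substrate dispensed, test compounds pinned in, then ATP (5 microM final) added. After 60 min at RT, ADP-Glo reagent 1 for 45 min and reagent 2 for 30 min preceded luminescence imaging.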
* marks the source's active call; other numbers are inactive results; u = inconclusive; x = no result given; ! = repeats disagree; [ ] = remark or other dose. Hits are enriched below; roughly 12% of the tested compounds scored in any of these assays. Unless noted, calls follow the shape of the dose curve; as a rule, active = well fitted curve in the direction sought with a large enough effect; inconclusive = small, poorly fitted or top-dose-only effect, or another doubt; inactive = no such curve, though single readings can be large; an effect the other way counts as inactive or inconclusive.

SMILES | JMJD2A Tudor | BAZ2B inh | HP1b chromo inh | PLK1 PBD inh | G9a inh | PI5P4Ka inh
CCOC(=O)N1CCN(C(=O)CCn2c(=S)[nH]c3ccsc3c2=O)CC1 | u | u | 26% | -7% | 45µM* | -17
CN(C)CCN(Cc1cc2cc3c(cc2[nH]c1=O)OCO3)C(=S)NCc1ccco1 | 9% | -2% | 57% | 5% | x | -2
O=C(COc1ccccc1F)Nc1ccc2oc(-c3cccc(Cl)c3)nc2c1 | -4% | 1% | 92% | x | 20%[59 µM] | x
Cc1nc(N2N=C(c3ccc(Cl)cc3)CC2c2ccco2)sc1C(=O)N(C)C (centres undefined) | 16% | 15% | 95% | -14% | -3% | -21
C/C(=N\N1CCN(c2ccccc2)CC1)c1ccco1 | -15% | u | 1% | u | 56µM* | 1
c1ccc(OCCN2CCN(C(c3ccccc3)c3ccccc3)CC2)cc1 | -33% | -14% | 16% | -7% | x | 19
CC1(C)S[C@@H]2[C@H](NC(=O)[C@@H](N)c3ccc(O)cc3)C(=O)N2[C@H]1C(=O)O | x | x | x | x | 47%[21.5 µM] | x
C[C@H](NC(=O)C1CC(=O)N(c2ccc3c(c2)OCO3)C1)C(=O)NC1CCCC1 (some centres undefined) | u | -14%[57.1 µM] | 3% | 27µM* | 10% | -12
CC(=O)N1CCN(S(=O)(=O)c2cccc(C(=O)Nc3ccc(OC(F)F)cc3)c2)CC1 | -7% | -2% | 22% | -17% | 34% | 12
COc1cc(/C=N/NC(=O)/C(=C/c2ccccc2)CCO)ccc1O | -11% | -3% | 19% | -3% | 25%[59 µM] | 1
COc1cc(OC)c(NC(=O)C(C)n2nc(-c3ccc(C)cc3)c3c(c2=O)CCCC3)cc1Cl (centres undefined) | -29% | -32% | 9% | x | u | x
O=C(CSc1nc2ccccc2s1)NCc1ccc2c(c1)OCO2 | -10% | 2% | 18% | u | u | 5
Cc1cc(C)c(C)c(S(=O)(=O)N2CCC(C(=O)OCC(=O)N3c4ccccc4NC(=O)C3(C)C)CC2)c1C | u | 50µM* | -10% | -3% | 14%[12.7 µM] | -2
O=C(NCc1nc2ccccc2n1Cc1ccccc1Cl)c1ccccc1 | -12% | -3% | 18% | x | -7%[59 µM] | x
COC(=O)c1ccc(NS(=O)(=O)c2ccc3[nH]c4c(c3c2)CCCC4)cc1 | u | 71µM* | -21% | x | u | x
CCCn1c(C(=O)OC)cc2c1ccn2-c1ccc(F)cc1 | u | u | -10% | 0% | 71µM* | x
O=C(/C=C/c1ccc(F)cc1)NCCc1ccc2c(c1)OCCO2 | -3% | 5% | 36% | -3% | 89µM* | -2
COc1ccc(Cl)cc1NC(=O)NCCN1CCCCC1 | -8% | -14% | 34% | 10% | u | 1
Cc1ccc(S(=O)(=O)N(C)C)cc1NC(=O)COC(=O)C1CCCC1 | 20µM* | -3% | 20% | 2% | -18% | 0
C[n+]1cn(/N=C/c2ccccc2)c2ccccc21 | u | 10% | 17% | -22% | 1.6µM* | -1
N[C@H](CCC(=O)NCC(=O)O)C(=O)O | x | x | x | x | 36%[59 µM] | x
CCc1ccc(-c2nc(CS(=O)CC(=O)NCc3ccc4c(c3)OCO4)c(C)o2)cc1 (centres undefined) | -25% | -32% | 16% | u | 40µM* | -9
COc1cc(/C=C/C(=O)O)cc(S(=O)(=O)N2CCCc3ccccc32)c1OC | -9%[11.4 µM] | -19% | -15% | 27µM* | u | -29
O=C1N/C(=N\N=C\c2cccs2)SC1Cc1ccc(Cl)cc1Cl (centres undefined) | -16% | -5% | 3% | -7% | 53%[59 µM] | -4
COc1ccc2c(c1)c1c(c(=O)n(-c3ccc(C)cc3)c(=O)n1CC(=O)c1ccc(Cl)cc1)n2C | 5% | -4% | 39% | x | 7%[59 µM] | x
SMILES | JMJD2A Tudor | BAZ2B inh | HP1b chromo inh | PLK1 PBD inh | G9a inh | PI5P4Ka inh
O=C(COc1ccc(Cl)cc1)Nc1ccc(C(=O)O)cc1NC(=O)COc1ccc(Cl)cc1 | -21% | 50µM* | 21% | -15% | 1% | 7
Cc1ccc(/C=C2\SC(=O)N(CCNC(=O)C3CSC4(C)CCC(=O)N34)C2=O)cc1 (centres undefined) | -18% | -24% | 13% | -5% | 35µM* | -2
O=C(O)c1cc(/C=C/C(=O)c2cc(F)ccc2O)c2c(c1)COCO2 | u | 50µM* | -6% | u | x | -30
CCOc1ccc(OCC(=O)Nc2nccs2)cc1 | -16% | u | 35% | -8% | 35µM* | u
Cc1ccc(C)c(OCCCN2CCNCC2)c1 | -25% | -2% | 23% | -7% | u | 8
FC(F)(F)c1cnc(-c2cnc(-c3ccccn3)nc2)c(Cl)c1 | -12%[11.4 µM] | u | 35% | -10% | 50µM* | 7
CCCCCCCCCCCCCCCC[N+](C)(C)Cc1ccccc1 | x | x | x | x | -38%[12.7 µM] | x
COC(=O)Cn1cc(C#N)c2ccccc21 | -8% | 0% | 17% | -7% | 10µM* | 6
COc1ccc(CCNC(=O)CCCn2c(=O)c3ccccc3n(Cc3ccccc3C)c2=O)cc1OC | -13% | -1% | 13% | x | 3%[59 µM] | x
COc1ccc(-c2oc3ccccc3c(=O)c2OCC(=O)O)cc1 | u | -32% | -14% | 12µM* | 2% | -29
CC(Oc1cc2oc(=O)c3c(c2cc1Cl)CCCC3)C(=O)NCCN1CCOCC1 (centres undefined) | u | -11% | 8% | 24µM* | 22% | -15
Cc1ccc(C(=O)Nc2nnc(CC(=O)N/N=C/c3ccc(O)c(O)c3)s2)cc1 | u | 79µM* | -24% | -22% | -31%[2.33 µM] | -58*
O=C1CC(Sc2ncccn2)C(=O)N1c1ccccc1 (centres undefined) | -1% | -6% | 63% | -3% | u | 0
Cc1ccc(OCC(=O)NNC(=O)c2cc(S(=O)(=O)N(C)C)ccc2N2CCCC2)cc1 | x | x | x | 3% | x | 0
Cc1ccc(Sc2ccc(N3CCCC(C(=O)Nc4ccc(F)c(Cl)c4)C3)nn2)cc1 (centres undefined) | 8% | 3% | 43% | x | -4%[59 µM] | x
O=C(CCCSc1nnc(-c2cccs2)n1CC1CCCO1)c1ccccc1 (centres undefined) | 79µM* | -5% | 34% | 1% | -45%[2.33 µM] | -1
COc1ccc(/C=N/NC(=O)c2ccccc2F)cc1CN1CCN(c2ccc(F)cc2)CC1 | -25% | 50µM* | -18% | -4% | -51%[59 µM] | 1
COc1ccnc(CS(=O)c2nc3cc(C(O)(F)F)ccc3[nH]2)c1OC (centres undefined) | 79µM* | -1% | 22% | 2% | 20µM* | 3
O=C(Nc1nnc(-c2ccco2)o1)c1ccc(N2C(=O)CCC2=O)cc1 | 28µM* | 18µM* | 27% | -7% | -26% | -6
Cc1cccc(NC(=O)[C@H](Cc2ccccc2)NC(=O)[C@@H]2Cc3ccccc3CN2)c1 | -29% | u | 25% | u | -8%[0.0925 µM] | -2
